Test results: PubChem BioAssay (NCI)
About 79,000 compounds went through this panel and 15% of them were active in at least one assay; those are over-represented in the sample as a whole. The source made the active and inactive calls. Rule as the data show it: active = growth inhibition above about 70%; inactive = the rest.

Assays:
[1] = NCI Yeast Anticancer Drug Screen. Data for the rad50 strain (AID 155);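 also: 0% = growth of vehicle-only cultures of the same strain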; details: S. cerevisiae rad50 strain growth inhibition; at 50.0 µM; hits give high values
Procedure, shortened: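 Inhibition values express reduced yeast growth in compound-treated cultures relative to vehicle-treated controls.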

[2] = NCI Yeast Anticancer Drug Screen. Data for the mec2-1 strain (AID 157); details: S. cerevisiae mec2-1 strain, at 50.0 µM, hits give high values
Procedure, shortened: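 Cells of the genetically defined mec2-1 yeast strain are incubated with test compound. Inhibition of growth is calculated against vehicle-treated controls.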

[3] = NCI Yeast Anticancer Drug Screen. Data for the sgs1 mgt1 strain (AID 161);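 also: 0% = growth of cultures given vehicle only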; details: S. cerevisiae sgs1 mgt1 strain, at 50.0 µM, hits give high values
Procedure, shortened: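 Mutant yeast exposed to compound; growth scored against vehicle-only wells.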

[4] = NCI Yeast Anticancer Drug Screen. Data for the cln2 rad14 strain (AID 165);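 also: 0% = growth equal to vehicle treated cultures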; details: S. cerevisiae cln2 rad14 strain, at 50.0 µM, hits give high values
Procedure, shortened: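 The screen exposed genetically defined yeast (cln2 rad14) to test compounds and scored growth inhibition relative to vehicle-treated controls.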

[5] = NCI Yeast Anticancer Drug Screen. Data for the mlh1 rad18 strain (AID 175); details: S. cerevisiae mlh1 rad18 strain growth inhibition; at 50.0 µM; hits give high values
Procedure, shortened: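 Compound-treated yeast growth, normalised to vehicle controls. Strain bears defined DNA repair mutations.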

[6] = NCI Yeast Anticancer Drug Screen. Data for the bub3 strain (AID 167); details: S. cerevisiae bub3 mutant strain, at 50.0 µM, hits give high values
Procedure, shortened: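 Steps: expose the mutant yeast strain to compound; grow alongside vehicle-treated cultures; measure growth; express inhibition against the vehicle cultures.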

Measured: growth inhibition

Cc1ccc(/C=C2\SC(=S)N(c3ccc(F)cc3)C2=O)o1
inactive: [1] 14.7% | [2] 10.9% | [3] 28.4% | [4] 17.4% | [5] 23.9%

CC1(C)/C(=C\CO)C2CCC1C2 (stereo unspecified)
inactive: [1] 12.7% | [2] 0.05% | [3] 1.95% | [4] -4.95% | [5] 3.7%

COc1cc2c(cc1OC)[C@H](C(=O)O)[C@@H](c1ccc(OC(C)C)c(OC)c1)N(C)C2=O
inactive: [1] 6.05% | [2] -10% | [3] 7.2% | [4] -15.2% | [6] 15.4% | [5] -9.05%

COc1ccc2c(NCCCCCCCCNc3c4ccccc4nc4cc(OC)ccc34)c3ccccc3nc2c1
active: [1] 90.8% | [2] 91.4% | [3] 91.8% | [4] 89.3% | [6] 90.8% | [5] 88.3%

O=C1C=C(O)C(=O)C=C1O
inactive: [1] 4.45% | [2] -10.2% | [3] 14.9% | [4] 0.4% | [6] -2.35% | [5] 28.5%

O/N=C/c1ccc(O)cc1O
inactive: [1] -11.9% | [2] -5.45% | [3] -32.1% | [4] -29.9% | [5] -33.4%

CCCCCCCCOC(=O)c1ccccn1
inactive: [1] -6.75% | [2] 0.3% | [3] -8.05% | [4] -59% | [6] 16.6% | [5] -3.2%

CN(C)Cc1cc(C(C)(C)CC(C)(C)C)ccc1O
inactive: [1] 38.2% | [2] -3.2% | [3] 6.3% | [4] -43.9% | [6] 17.1% | [5] 42.5%

OCc1cccc2ccccc12
inactive: [1] 27.6% | [2] 25.9% | [3] 13.9% | [4] -27.4% | [6] 3.6% | [5] 24.5%

CN(C)c1ccc(S(=O)(=O)O)cc1
inactive: [1] 1.3% | [2] -3.65% | [3] 6.65% | [4] 10% | [5] 21.9%

NC(=S)CN1CCOCC1
inactive: [1] -2.6% | [2] -3.2% | [3] -5.9% | [4] 1.6% | [6] 1.3% | [5] 2.15%

O=C(CN1CCNCC1)N1CCOCC1
inactive: [1] -25.6% | [2] -25.1% | [3] -17.8% | [4] -23.9% | [6] -16.7% | [5] -13.8%

O=C(c1ccc(O)cc1)c1ccc(O)cc1
inactive: [1] 30.4% | [2] -6.6% | [3] 15.2% | [4] -49.1% | [5] 17.2%

CCOc1ccc(/C=C/C(=O)c2ccccc2)cc1
inactive: [1] -9.9% | [2] -15.9% | [3] 24.6% | [4] -20.1% | [5] -19.6%

CC(=O)Oc1ccc(Br)cc1C(=O)O
inactive: [1] -15.2% | [2] -24.2% | [3] -9.7% | [4] -26.9% | [6] -10.6% | [5] 4.15%

CCCCCCCCO
inactive: [1] 12.1% | [2] 17.2% | [3] 2.25% | [4] 5.5% | [6] -20.4% | [5] -13.2%

CC1(c2ccccc2)NC(=O)NC1=O (stereo unspecified)
inactive: [1] 26.7% | [2] -8.85% | [3] 0.8% | [4] -1.3% | [6] -7.65% | [5] 23.9%

CC(=O)OCCO
inactive: [1] 9.6% | [2] 3.5% | [3] -9.65% | [4] -6.35% | [6] -41.8% | [5] 17.6%

CCS(=O)(=O)CCCl
inactive: [1] 12.2% | [2] -5.1% | [3] 2.3% | [4] 5.9% | [5] 5.85%

c1c(-c2cc(C3CC3)[nH]n2)n[nH]c1C1CC1
inactive: [1] -62% | [2] -0.25% | [3] -17.6% | [4] -16.4% | [6] 1.8% | [5] 2.35%

COCCCNC(=O)c1nnn2c1nc(N)c1cc(Cl)ccc12
inactive: [1] -2.65% | [2] 2.75% | [3] 25.6% | [4] 3.2% | [6] 23.6% | [5] 10.6%

O=C(OCC(O)C1OC(c2ccccc2)OC(COC(=O)c2ccccc2)C1O)c1ccccc1 (stereo unspecified)
inactive: [1] 5.85% | [2] 4.85% | [3] 13.6% | [4] 16.6% | [6] 1% | [5] 11.9%

COC(=O)/C=C\C(=O)OC
inactive: [1] 16.1% | [2] 6.85% | [3] -15.1% | [4] -5.65% | [5] 14.7%

Cc1cc(N)c(S(=O)(=O)O)c(N)c1
inactive: [1] -31.9% | [2] 5.65% | [3] -4% | [4] -15.1% | [5] -57.8%

O=[N+]([O-])c1ccc(N=Nc2ccc(O)c3ccccc23)cc1
inactive: [1] 13.3% | [2] 1.45% | [3] 21.9% | [4] 16.6% | [5] -9.35%

C1CNC(C2=NCCN2)=N1
inactive: [1] -4.85% | [2] -8.2% | [3] -24.5% | [4] -26.1% | [6] -31.8% | [5] -7.25%

COc1cccc(COC(=O)Nc2ccccc2)c1OC
inactive: [1] 29.9% | [2] 21.4% | [3] 29.7% | [4] 21.5% | [5] 0.65%

N#CSc1cc(S(N)(=O)=O)ccc1N
inactive: [1] 5.65% | [2] -10.2% | [3] 4.05% | [4] -5.35% | [6] -1% | [5] 32%

COC(=O)CCCCC1=CCC2C(=O)C=C(O)C2C1 (stereo unspecified)
inactive: [1] -13.3% | [2] 13.1% | [3] -11.2% | [4] -2.5% | [6] -6.6% | [5] -18.8%

CCCCCCCCCCCCCCCCC1CC(=O)OC1=O (stereo unspecified)
inactive: [1] -4.35% | [2] -12.2% | [3] 5.9% | [6] -11.3% | [5] 4.55%

CN(C)c1ccc2oc(=O)c3ccccc3c2c1
inactive: [1] 6.05% | [2] 7.55% | [3] 1.55% | [6] 0.5% | [5] -33%

c1ccc(Cc2ccccc2)cc1
inactive: [1] 12.8% | [2] 39.2% | [3] -21.8% | [6] -1.1% | [5] 1.15%

c1ccc(CN2COc3c(ccc4c3OCN(Cc3ccccc3)C4)C2)cc1
inactive: [1] 7.4% | [2] 20.8% | [3] 23.1% | [6] 9.7% | [5] 8.3%

COc1ccc(C)cc1OC
inactive: [1] 26.3% | [2] 12.9% | [3] 1.3% | [6] -8.2%

c1cc2cccc3c4cccc5cccc(c(c1)c23)c54
inactive: [1] -18.9% | [2] -22.6% | [3] -17.9% | [4] 10.8% | [5] -15.4%

O=C(NC1CCCCC1)OCc1c(COC(=O)NC2CCCCC2)c(-c2ccc(Cl)c(Cl)c2)n2c1CCC2
inactive: [1] 16% | [2] 7.1% | [3] 27.4% | [6] -5.3%

O=S(=O)(O)CC(O)CN1CCN(CCO)CC1 (stereo unspecified)
inactive: [1] -18.9% | [2] -35.8% | [3] -36.8% | [6] -23.9% | [5] -6.3%

CCC(=O)Oc1ccc(OC)cc1
inactive: [1] 23.1% | [2] -13.4% | [3] 2.9% | [6] 3.9% | [5] 23.6%
